{"source": "PubChem BioAssay AID1463", "about": "(National Center for Advancing Translational Sciences (NCATS), 2008)", "note": "The campaign covered roughly 280,000 compounds. About 2,600 (0.93%) were called active. Inconclusive results (about 8%) are left out. The call rests on the fitted dose curve; in most records, active means well fitted curve in the direction sought with a large enough effect; inconclusive means small, poorly fitted or top-dose-only effect; inactive means flat fitted curve, though single readings scatter. Shown is part of a subset that was picked to be rich in actives. A call without a number means that no potency is given here. Potency means the concentration at half of the fitted maximal effect; tags describe the fitted curve by direction and shape or compound fluorescence and quenching.", "data": [{"assay": "Counterscreen qHTS for Inhibitors of Tau Fibril Formation, Fluorescence Polarization; further: nearly all actives have a fitted effect of over 55% in size", "conditions": "tau K18 P301L Alexa594 fluorescence, heparin fibrillization; series mostly up to 57.7 µM", "procedure,_shortened": "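Human tau K18 P301L (15 uM unlabeled, 0.24 uM Alexa 594-labeled) in 100 mM sodium acetate pH 7 with 20 uM heparin, 6 hr at 37 C. ThT 30 uM added, 1 hr ambient; Alexa 594 FP and total fluorescence read at 555/632 nm.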", "values": [{"smiles": "Cc1cccc(NC(=O)c2ccc3nc(C(C)C)oc3c2)c1C", "Potency": "inactive"}, {"smiles": "COc1ccc(C(=O)N2CCC(c3nc4ccccc4o3)CC2)cc1", "Potency": "inactive"}, {"smiles": "Cc1ccc(C)c(N2CCN(C(=O)C3CCC(CNS(=O)(=O)c4cccs4)CC3)CC2)c1", "note": "(stereo unspecified)", "Potency": "inactive"}, {"smiles": "O=C(Nc1nncs1)c1ccccc1NS(=O)(=O)c1cccs1", "Potency": "inactive"}, {"smiles": "COc1ccc(-n2nc(C(=O)NCCc3ccc(Cl)cc3)c3c4ccccc4n(C)c3c2=O)cc1Cl", "Potency": "inactive"}, {"smiles": "Oc1ccc(/C=N/N(Cc2ccccc2)c2ccccc2)cc1", "Potency": "15.8 µM [quencher] (active)"}, {"smiles": "Cc1nc(NNC(=O)c2ccccc2)cc(-c2ccccc2)n1", "Potency": "inactive"}, {"smiles": "COC(=O)CSc1nccc(-c2cccs2)n1", "Potency": "inactive"}, {"smiles": "O=C(Nc1ccc2oc(-c3ccc4ccccc4c3)nc2c1)c1cccs1", "Potency": "inactive"}, {"smiles": "COc1ccc(NC(=O)c2sc(N)nc2-c2ccccc2)cc1", "Potency": "inactive"}, {"smiles": "CSc1nc(Nc2ccc(F)cc2)cc(-c2ccccc2)n1", "Potency": "7.08 µM [quencher] (active)"}, {"smiles": "O=C(CCS(=O)(=O)c1ccccc1)N(Cc1cccnc1)c1nc2c(F)cccc2s1", "Potency": "inactive"}, {"smiles": "COc1ccc(C2Sc3ccccc3NC3=C2C(=O)c2ccccc23)c(OC)c1OC", "note": "(stereo unspecified)", "Potency": "6.31 µM [quencher] (active)"}, {"smiles": "CCCCNC(=O)CCNC(=O)c1ccc(C(C)(C)C)cc1", "Potency": "inactive"}, {"smiles": "Cc1cc(/C=N/NC(=O)c2cccnc2)c(C)n1CC(C)C", "Potency": "inactive"}, {"smiles": "O=C(CC1N=C2c3ccccc3N=C(SCc3cccc(Cl)c3)N2C1=O)NCc1ccc2c(c1)OCO2", "note": "(stereo unspecified)", "Potency": "inactive"}, {"smiles": "Cn1c(=O)c2c(nc(N/N=C/c3cccs3)n2Cc2ccc(Br)cc2)n(C)c1=O", "Potency": "14.1 µM [quencher] (active)"}, {"smiles": "CCOc1ccc(N(Cc2ccccc2)C(=O)c2nc(S(C)(=O)=O)ncc2Cl)cc1", "Potency": "inactive"}, {"smiles": "O=C(N/N=C/c1ccc(OCc2ccccc2)cc1)c1ccc(O)cc1", "Potency": "inactive"}, {"smiles": "Cc1ccc(Nc2c3c(nc4ccccc24)CCC3)cc1", "Potency": "inactive"}, {"smiles": "Cc1cc([N+](=O)[O-])ccc1NC(=O)c1ccc(NC(=O)C(C)C)cc1", "Potency": "inactive"}, {"smiles": "CCc1ccccc1NC(=O)c1sc2nc3c(cc2c1N)CN(Cc1ccccc1)CC3", "Potency": "inactive"}, {"smiles": "COc1ccc(OC)c(CNC(=O)CN2C(=O)CCn3nc(-c4cn(C)c5ccccc45)cc32)c1", "Potency": "inactive"}, {"smiles": "Cc1cc(Nc2ccccc2)n(CCC#N)n1", "Potency": "inactive"}, {"smiles": "O=C1c2ccccc2C2=Nc3ccccc3SC(c3ccccc3F)C12", "note": "(stereo unspecified)", "Potency": "5.62 µM [quencher] (active)"}, {"smiles": "CCOc1ccccc1C(=O)NCC(c1ccc(N(C)C)cc1)N1CCCC1", "note": "(stereo unspecified)", "Potency": "inactive"}, {"smiles": "CCc1ccc(NC(=O)c2cc(S(=O)(=O)NC3CCCCCC3)ccc2F)cc1", "Potency": "inactive"}, {"smiles": "CCOC(=O)/C(=N\\Nc1ccccc1[N+](=O)[O-])c1csc(Nc2ccccc2)n1", "Potency": "7.08 µM [quencher] (active)"}, {"smiles": "Cn1c(=O)c2c(nc(NCCc3ccccc3)n2Cc2ccccc2Br)n(C)c1=O", "Potency": "inactive"}, {"smiles": "Cc1c(C(=O)Nc2ccccc2)sc2nc3n(c(=O)c12)CCCCC3", "Potency": "inactive"}, {"smiles": "COc1ccc(Nc2ncnc3ccc(OC)cc23)cc1", "Potency": "inactive"}, {"smiles": "CCOc1ccc(OCC)c(NC(=O)c2c(C)nn(-c3ccccc3)c2-n2cccc2)c1", "Potency": "inactive"}, {"smiles": "CC(=O)Nc1ccc(NC(=O)CSc2ncnc3c2cnn3Cc2ccccc2)cc1", "Potency": "inactive"}, {"smiles": "CC1(C)CN=C(N2CCN(c3ncnc4sc5c(c34)CCCC5)CC2)S1", "Potency": "inactive"}, {"smiles": "COCCNC(=O)Nc1ccc2nc(-c3ccco3)c(-c3ccco3)nc2c1", "Potency": "8.91 µM [quencher] (active)"}, {"smiles": "CCN(CC)c1ccc(NC(=O)CN2C(=O)c3cccnc3Oc3ccc(Cl)cc32)c(C)c1", "Potency": "inactive"}, {"smiles": "Cc1ccccc1NC(=S)NNC(=O)c1cccc(Br)c1", "Potency": "inactive"}, {"smiles": "Cc1ccccc1C(=O)Nc1nnc(S(=O)(=O)N(C)c2ccc(Cl)cc2)s1", "Potency": "inactive"}, {"smiles": "Cc1ccc2nc(N3CCN(c4cccc(Cl)c4)CC3)c3nnnn3c2c1", "Potency": "inactive"}, {"smiles": "COC(=O)c1ccc(NC(=O)CCc2c(C)nn(-c3ccc(N4CCCC4)nn3)c2C)cc1", "Potency": "inactive"}, {"smiles": "O=C(Cn1cc(SCc2ccccc2)c2ccccc21)N1CCCCC1", "Potency": "inactive"}, {"smiles": "O=C(Cn1cc(SCc2cccc(Cl)c2)c2ccccc21)N1CCCCC1", "Potency": "inactive"}, {"smiles": "COCCNC(=O)c1ccccc1NS(=O)(=O)c1ccc(C)c([N+](=O)[O-])c1", "Potency": "inactive"}, {"smiles": "COc1cccc(/C=N\\NC(=O)C2=NNC(=O)C2C)c1O", "note": "(stereo unspecified)", "Potency": "inactive"}, {"smiles": "CCOC(=O)c1ccc(NC(=O)CCS(=O)(=O)c2ccc(C)cc2)cc1", "Potency": "inactive"}, {"smiles": "NC(=O)c1ccc(NC(=O)COC(=O)c2c3c(nc4ccccc24)/C(=C\\c2ccc4c(c2)OCO4)CCC3)cc1", "Potency": "8.91 µM [quencher] (active)"}, {"smiles": "CCN1CCN(C(=O)c2cc3cc4ccc(OC)cc4nc3s2)CC1", "Potency": "inactive"}, {"smiles": "Cc1c(O)cc(O)c2c(=O)c(-c3ccc(O)cc3)coc12", "Potency": "inactive"}, {"smiles": "Cc1ccc2nc(/C(C#N)=C/c3ccc(-c4ccc(C(=O)OC(C)C)cc4)o3)[nH]c2c1", "Potency": "inactive"}, {"smiles": "C=C(C)COc1ccc(-c2n[nH]c(C)c2-c2ccccc2OC)c(O)c1", "Potency": "17.8 µM [quencher] (active)"}, {"smiles": "CCC(=O)c1ccc(OCC(=O)Nc2ccc3nc(C)sc3c2)cc1", "Potency": "inactive"}]}]}
